Source: PubChem
IMPase cell inh – IMPase inhibition in cells | CHO-M1 cells, IP1 accumulation, HTRF TR-FRET ratio | inhibition (IP1 accumulation), % at 46.1 µM | 120,000 tested, under 10 active | AID 901; active = well fitted curve in the direction sought with a large enough effect in the signal ratio, not every such curve was filed as active; inconclusive = small, poorly fitted or top-dose-only effect, or a change in a side signal; inactive = no such curve, though single readings can be large or run the other way; the % refers to the signal ratio;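 note: cells stimulated with carbachol in lithium chloride buffer; plate controls were DMSO basal wells for no effect and reference inhibitor wells for full effect; higher means more IMPase inhibition seen as more IP1 and lower FRET ratio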
Target sequence (P97697 whole entry, looked up): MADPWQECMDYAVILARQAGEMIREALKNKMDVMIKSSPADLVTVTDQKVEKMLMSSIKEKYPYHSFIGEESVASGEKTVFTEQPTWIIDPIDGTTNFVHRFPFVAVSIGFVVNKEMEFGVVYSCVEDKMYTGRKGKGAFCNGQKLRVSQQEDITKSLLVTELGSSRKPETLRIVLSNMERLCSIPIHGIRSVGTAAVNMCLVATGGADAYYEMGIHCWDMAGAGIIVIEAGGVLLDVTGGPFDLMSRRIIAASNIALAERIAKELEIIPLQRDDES
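Cellular IMPase inhibition is scored as a rise in cytosolic IP1, detected by competitive TR-FRET between d2-labelled IP1 and a europium anti-IP1 antibody. M1-expressing CHO cells were stimulated with carbachol for 30 min at 37C, with lithium (50 mM LiCl) present in the buffer.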
ALDH1A1 block – blocks purified human ALDH1A1 activity; Potency, µM (top dose mostly 75.3 µM), inactives show top-dose activity, negative = inhibition, hits mostly inhibitors; AID 1030; P00352; 7.3% of 220,000 active; Purified ALDH1A1, NADH fluorescence, propionaldehyde substrate;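 note: potency is the fitted concentration of half-maximal effect; plate controls were no enzyme wells and a reference inhibitor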
HPGD inh – inhibitors of human 15-hydroxyprostaglandin dehydrogenase (HPGD); purified HPGD, NADH fluorescence kinetic, PGE2 substrate; AID 894; 4.3% of 150,000 active; Potency, µM, for the others: at the highest dose activity change, negative = inhibition, actives largely listed as inhibitors; note: potency is the fitted concentration of half-maximal effect
Target sequence (P15428 whole entry, looked up): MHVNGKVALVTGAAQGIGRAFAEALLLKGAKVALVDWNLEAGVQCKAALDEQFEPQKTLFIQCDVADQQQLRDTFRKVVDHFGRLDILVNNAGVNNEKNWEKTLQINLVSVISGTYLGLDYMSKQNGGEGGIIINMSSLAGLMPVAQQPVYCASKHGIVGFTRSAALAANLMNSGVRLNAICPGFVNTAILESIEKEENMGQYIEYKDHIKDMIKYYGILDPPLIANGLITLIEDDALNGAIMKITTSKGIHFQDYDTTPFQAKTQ
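20 nM HPGD preincubated 15 min at room temperature with compound in 50 mM Tris-HCl pH 8, 0.01% Tween 20. Started with 1 mM NAD+ and 30 uM prostaglandin E2; NADH fluorescence (360/450 nm) read 5 times over 30-s intervals, last minus first.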
* = called active by the depositor; ? = inconclusive; · = not tested or not shown; [ ] = remark or other dose. Most compounds without a hit are left out; they make up all but 9% or so of the library. Unless noted, calls come from the whole dose curve; as a rule, active = well fitted inhibition curve with a large enough effect (not every such curve was filed as active); inconclusive = small, poorly fitted or top-dose-only effect, or another doubt; inactive = no such curve, though single readings can be large or run the other way. Unless noted, % is set by controls: 0 for no effect and ±100 for the full control effect.

SMILES | IMPase cell inh | ALDH1A1 block | HPGD inh
COc1cccc(C2c3c(oc4ccccc4c3=O)C(=O)N2CCCN2CCOCC2)c1 (stereo not given) | · | ? | -11%
CC(C)C(C(=O)O)N1C(=O)/C(=C/c2cccn2C)SC1=S (stereo not given) | · | -7% | -16%
Cc1cc(C)n(-c2nc3cc(Cl)ccc3nc2Nc2ccc(C)c(F)c2)n1 | 13 | · | ·
O=C(O)[C@@H](O)[C@@H](O)[C@H](O)C(=O)CO | · | 7%[13.5 µM] | -3%
O=C(C1CCN(S(=O)(=O)c2cccc3cccnc23)CC1)N1CCCC1 | 2 | 6% | -11%
CCOc1cc(C2NC(=O)NC(O)(C(F)(F)F)C2C(=O)c2ccc(OC)cc2)ccc1O (stereo not given) | 3 | 5.6µM* | -12%
CCOC(=O)N1CCN(C(=O)CNC2CCCCCCC2)CC1 | · | -5% | ·
COc1ccc(NCc2nnc(SCC(=O)c3ccc(C)cc3)o2)cc1 | 4 | 28µM* | -23%
CN(c1ccccc1)S(=O)(=O)c1cccc(NC(=O)Cn2cnc3c2c(=O)n(C)c(=O)n3C)c1 | -4 | 12% | ·
COc1ccc(CCNC(=O)CSc2nnc(Cc3csc(N)n3)n2C)cc1OC | 0 | 13% | 4%
O=C(/C=C/c1ccc(O)c(O)c1)O[C@H]1C[C@@](O)(C(=O)O)CC(O)C1O (stereo not given in full) | · | -2% | 4%
COCCNC(=S)Nc1ccccc1[N+](=O)[O-] | · | -10% | ·
Cc1cccc(CNc2nc(-c3cccnc3)nc3ccccc23)c1 | · | ? | -26%
O=C(OCC(=O)N1CCc2ccccc2C1)c1cccs1 | · | -9% | ·
COCCOC(=O)C1=C(C)N(c2ccccc2)C(=O)NC1c1cccc([N+](=O)[O-])c1 (stereo not given) | 4 | ? | -12%
COC(=O)c1c(-c2cccc3ccccc23)csc1NC(=O)Cc1ccc(OC)c(OC)c1 | 6 | 11% | -13%
COc1ccc(OCCC(=O)NC2CCCCC2)cc1 | · | -1% | ·
CCCCOC(=O)Nc1ccccc1C(N)=O | -15 | 3% | -3%
CC(=O)c1ccc(NC(=O)c2ccc(S(=O)(=O)N3CCCC3)cc2)cc1 | 1 | ? | -14%
O=c1[nH]ncc2ccccc12 | · | ? | -7%
CS(=O)(=O)Nc1ccccc1C(=O)NCc1ccco1 | -5 | ? | ?
CN(C)c1ccnc(Oc2ccc(C(C)(C)C)cc2)c1C#N | -10[1.84 µM] | ? | 35µM*
O=C(CSc1ccc(-c2cccs2)nn1)NCc1ccccc1Cl | ? | 0% | 32µM*
N#CC1=C2SCN(c3ccccc3)CN2C(=O)CC1c1cccs1 (stereo not given) | -14 | 3.2µM* | 7.1µM*
CC1=NN(c2cccc(C(=O)O)c2)C(=O)/C1=C\C=C\c1ccco1 | ? | -9% | -22%
SMILES | IMPase cell inh | ALDH1A1 block | HPGD inh
Cc1cnc(CNc2cc(-c3ccccc3C)ncn2)cn1 | · | -4% | ·
CCn1c(SCC(=O)Nc2ccc(C(=O)OC)cc2)nc2cccnc21 | 4 | 1% | 3.5µM*
Cc1cc(F)ccc1NCc1ccccc1[N+](=O)[O-] | · | 0.63µM* | ·
COC(=O)CN1C(=O)C(O)(CC(=O)c2ccc(C)o2)c2ccccc21 (stereo not given) | 10 | 7.9µM* | 5%
CN1CCN(c2nc(-c3cccc(C#N)c3)nc3ccccc23)CC1 | · | -1% | -6%
Cc1ccc(C)c(NC(=S)N(Cc2cccc(Br)c2)CC2CCC(C(=O)O)CC2)c1 (stereo not given) | · | 5% | ·
CCCN1CCC(=NNC(=O)c2ccc(Br)o2)CC1 | 1 | 13µM* | -6%
O=C(CSc1nnc2sc3ccccc3n12)NCc1ccco1 | 5 | -1% | -20%
COc1ccc(CCN2C(=O)NC(NS(=O)(=O)c3ccc(Cl)cc3)(C(F)(F)F)C2=O)cc1OC (stereo not given) | · | -2% | ·
CC1CCN(S(=O)(=O)N2CCC(C(=O)NCc3cccs3)CC2)CC1 | 7 | ? | -16%
CN(Cc1ccccc1)C(=O)c1nc2ccccn2c1CNCCOc1cccnc1 | · | 25µM* | ·
N#CCCN(C(=O)c1ccco1)c1ccccc1 | 11 | -11% | ·
O=C(COC(=O)c1ccc(Br)o1)Nc1nc2c(F)c(F)c(F)cc2s1 | · | 22µM* | ·
CCOC(=O)c1c(-c2ccc(C)s2)csc1NC(=O)c1ccco1 | -4 | -5% | ?
Cc1[nH]c2ccccc2c1Cc1n[nH]c(=S)n1C | -3 | -12% | 35µM*
CCOC(=O)/C=C/C(=O)OCC(=O)Nc1ccc(C)cc1 | · | -3% | ·
CC(=O)C1C(=O)c2c(cccc2[N+](=O)[O-])C1=Nc1ccc(S(N)(=O)=O)cc1 (stereo not given) | · | 22µM* | ·
O=c1c(-c2nc3ccccc3o2)c2oc3ccccc3n2c2ccccc12 | 12 | ? | ?
COc1ccc(CCNC2=C(Cl)C(=O)N(CCc3ccc(OC)c(OC)c3)C2=O)cc1OC | 7 | -5% | -22%
COC(=O)C1=C(C)Nc2c(c(=O)n(C)c(=O)n2C)C1c1ccc(C)cc1 (stereo not given) | · | -6% | ·
Cc1nnc2sc(-c3csc4c3CCCC4)nn12 | 0 | -10% | ?
CCc1cc(C(=O)Nc2cc(S(=O)(=O)N(C)C)ccc2C)sc1C | · | -9% | ·
CCOC(=O)CN1C(=O)C(O)(CC(=O)c2ccco2)c2ccccc21 (stereo not given) | 4 | 0.16µM* | -9%
CCC1CCCCN1C(=O)CSc1nnc(-c2ccc(OC)cc2)o1 (stereo not given) | 2 | ? | -12%
COc1ccc(OC)c(NC(=O)CSc2ncccc2C(=O)O)c1 | 0 | ? | 13µM*
SMILES | IMPase cell inh | ALDH1A1 block | HPGD inh
Cc1ccc(OCC(=O)N(Cc2ccc(N(C)C)cc2)C2CCS(=O)(=O)C2)cc1 (stereo not given) | -9 | 18µM* | -11%
Cc1ccc(NC(=O)CSc2nc(C)c(Cc3ccccc3)c(=O)[nH]2)cc1 | 1 | ? | ·
COc1ccc(C(=O)Nc2nc3c(s2)Cc2cc(OC)ccc2-3)cc1 | -2 | 22µM* | -13%
CC(C)CNC(=O)c1cccc(NC(=O)C(C)C)c1 | · | 8% | ·
CCOC(=O)CCCCC(=O)c1[nH]c(=O)[nH]c1CSc1nc(C)cc(C)n1 | 6 | -2% | -6%
NC(=O)c1ccc(NC(=O)COC(=O)CCC(=O)c2ccc(Cl)cc2)cc1 | · | 2% | ·
CNC(=O)c1nnsc1S(=O)c1ccc(Cl)cc1 (stereo not given) | · | 22µM* | ·
Nc1ccnn1Cc1ccc(Br)s1 | -5 | -12% | ·
CCN(CC)C(=O)c1c(NC(=O)c2cccc(C)c2)sc2c1CCC(C)C2 (stereo not given) | -3 | · | ·
N#Cc1ccc2ccn(CC(=O)NCc3ccccc3)c2c1 | 3 | ? | ?
COc1ccc(NC2=CC(c3ccccc3)N(c3ccc(OC)cc3)C2=O)cc1 (stereo not given) | · | -14% | -12%
C=CCn1c(SCC(=O)C(C)(C)C)nnc1-c1cccs1 | 8 | 13µM* | 14µM*
COc1cc2c(cc1OC)C(C1C(=O)CCCC1=O)N(C(=O)CCl)CC2 (stereo not given) | · | ? | -8%
